Sampled rows, rich in hits. Any-hit rate of the full collection: about 11%.
RGS12 GoLoco inh: RGS12 GoLoco-Gai1 interaction inhibition | P63096 | Gai1:RGS12 GoLoco peptide FP, rhodamine, 10 min | Potency, µM (top dose mostly 61.6 µM), for inactives: at the top dose activity, negative = inhibition, hits mostly inhibitors | 0.44% of 230,000 active; active = well fitted inhibition curve with a large enough effect, not every such curve was filed as active; inactive = no such curve, though single readings can be large or run the other way; also: potency is read from the fitted curve at half-maximal effect; % is scaled to controls: 0 for no effect and ±100 for the full control effect; nearly all actives have a fitted effect of over 30% in size
HPGD inh: blocks human HPGD enzyme activity; 4.3% of 150,000 active; purified HPGD, NADH fluorescence kinetic, PGE2 substrate; P15428; Potency, µM, inactives show at the top dose activity change, negative = inhibition, hits mostly inhibitors; active = well fitted inhibition curve with a large enough effect, not every such curve was filed as active; inconclusive = small, poorly fitted or top-dose-only effect, or another doubt; inactive = no such curve, though single readings can be large or run the other way; also: potency is read from the fitted curve at half-maximal effect; % is scaled to controls: 0 for no effect and ±100 for the full control effect
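20 nM HPGD preincubated 15 min at room temperature with compound in 50 mM Tris-HCl pH 8, 0.01% Tween 20. Started with 1 mM NAD+ and 30 uM prostaglandin E2; NADH fluorescence (360/450 nm) read 5 times over 30-s intervals, last minus first.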
PNC inhibitor: perinucleolar compartment assembly inhibition; PC3M PTB-GFP, PNC prevalence imaging, 16 h; active compounds read low; activity change (PNC), negative = inhibition, % at 10 µM; 3.1% of 140,000 active; AID 2417;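 active = readout at or below -70, meaning at least 70% loss of cells showing the perinucleolar compartment, a nuclear body marking cancer cells; inconclusive = readout between -30 and a set limit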;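 also: plate controls were DMSO wells for no effect and camptothecin positive control wells for full effect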
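PC3M cells stably expressing PTB-GFP, 750–1000 cells/well, treated 16 h at 37 °C with compound (23 nl of library stock), in duplicate. After paraformaldehyde fixation and Hoechst stain, imaged at 20x; PNC prevalence scored by image analysis.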
HTT ATP protect: protects HTT-Q103 PC12 cells, measured by ATP; Potency, µM (top dose mostly 56.4 µM), for the others: cytoprotection (ATP increase), usual class: activators; PC12 HTT-Q103 induced, cytoprotection, ATP luminescence, 40 h; 0.14% of 230,000 active; also: potency is read from the fitted curve at half-maximal effect; % of control where 0% means no effect; nearly all actives have a fitted effect of over 45% in size
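Compounds were screened for protection of PC12 cells against cell death after tebufenozide induction (100 nM final) of mutant Huntingtin exon 1 (Q103) fused to GFP.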
HTT aggregate: reduces HttQ103-GFP aggregates in PC12 cells. Potency, µM (top dose mostly 46.1 µM), without a hit: at the top dose activity change, negative = inhibition, most hits filed as inhibitors. 1.1% of 220,000 active. AID 1688. PC12 HttQ103-GFP aggregates, Acumen cytometry, 40 h; also: potency is read from the fitted curve at half-maximal effect; % is scaled to controls: 0 for no effect and ±100 for the full control effect; nearly all actives have a fitted effect of over 60% in size
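Read-out: GFP aggregate count by laser scanning cytometer (488 nm excitation, 500-530 nm emission, 1–25 µm objects >6 SD above background). Cells: PC12, inducible HTTex1-Q103-GFP, 100 nM tebufenozide; compounds titrated.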
ALDH1A1 block: inhibitors of human aldehyde dehydrogenase 1A1 | P00352 | Purified ALDH1A1, NADH fluorescence, propionaldehyde substrate | Potency, µM (top dose mostly 75.3 µM), for inactives: at the highest dose activity, negative = inhibition, actives largely listed as inhibitors | 7.3% of 220,000 active | AID 1030; active = well fitted inhibition curve with a large enough effect, not every such curve was filed as active; inconclusive = small, poorly fitted or top-dose-only effect, or another doubt; inactive = no such curve, though single readings can be large or run the other way;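 also: potency is read from the fitted curve at half-maximal effect; plate controls were no enzyme wells and a reference inhibitor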
Target sequence (P00352 whole entry, looked up): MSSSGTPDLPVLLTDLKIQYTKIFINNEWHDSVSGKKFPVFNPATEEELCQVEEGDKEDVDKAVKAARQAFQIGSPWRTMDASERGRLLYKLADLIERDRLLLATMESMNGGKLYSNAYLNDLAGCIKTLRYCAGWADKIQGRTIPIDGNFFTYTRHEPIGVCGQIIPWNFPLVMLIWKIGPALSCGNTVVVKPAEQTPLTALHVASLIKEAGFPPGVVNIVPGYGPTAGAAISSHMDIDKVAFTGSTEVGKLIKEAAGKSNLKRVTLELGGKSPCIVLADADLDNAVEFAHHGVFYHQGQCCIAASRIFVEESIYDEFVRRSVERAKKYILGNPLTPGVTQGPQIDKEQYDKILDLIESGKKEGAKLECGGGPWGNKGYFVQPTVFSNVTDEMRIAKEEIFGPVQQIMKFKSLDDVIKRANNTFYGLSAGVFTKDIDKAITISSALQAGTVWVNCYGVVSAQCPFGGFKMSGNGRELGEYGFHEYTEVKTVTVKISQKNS
An asterisk follows results filed as active; ? = inconclusive; . = no result shown; [ ] = dose if it differs, or a comment. Unless noted, calls follow the shape of the dose curve; as a rule, active = well fitted curve in the direction sought with a large enough effect; inconclusive = small, poorly fitted or top-dose-only effect, or another doubt; inactive = no such curve, though single readings can be large; an effect the other way counts as inactive or inconclusive.

SMILES	RGS12 GoLoco inh	HPGD inh	PNC inhibitor	HTT ATP protect	HTT aggregate	ALDH1A1 block
COc1cc(C)cc2c(-c3c(O)cc(O)c4c3C[C@H](C)N[C@@H]4C)cc(-c3cc(-c4c(O)cc(O)c5c4C[C@H](C)N[C@@H]5C)c4cc(C)cc(OC)c4c3O)c(O)c12	0%[14.2 µM]	-12%	.	7%[10 µM]	.	?
CSc1nsc(/C=C/Nc2ccc(F)cc2)c1C#N	29%	.	.	-6%	1%	?
CCOc1cc(N2CCOCC2)c(OCC)cc1NC(C)C(=O)N1CCC(C)CC1 (centres undefined)	.	.	?	-15%[10 µM]	19%	11µM*
CC12CC3OS(=O)OC3CC3C4C(C(OCc5ccccc5)C31)C42 (centres undefined)	.	.	.	3%[10 µM]	.	8%[13.5 µM]
CCc1nc(OCc2ccco2)c2sc3nc4c(cc3c2n1)COC(C)(C)C4	-10%	-24%	-30	-43%	?	?
CN(C)CCCn1c(-c2ccccc2)nc(=S)c2c1CCCC2	-4%	-10%	5	-29%	2%	13%
O=C(c1ccc(F)cc1)[C@@H]1[C@@H](C(=O)c2ccccc2)[C@@]2(C(=O)Nc3ccccc32)[C@H]2c3ccccc3C=CN12	43%	-19%	-5	-8%[10 µM]	5%	20µM*
CN(C)C(CNc1nnnn1-c1ccccc1)c1ccco1 (centres undefined)	11%	-3%	-90*	-7%[1.9 µM]	-16%	-7%
CCCSc1nc(SCC(=O)NCc2ccccc2)c2c3c(sc2n1)COC(C)(CC)C3 (centres undefined)	1%	-21%	-22	-9%	-2%	-6%
Nc1ncc([N+](=O)[O-])cc1Br	11%	.	.	8%[10 µM]	3%[9.22 µM]	.
COc1cc(/C=N/NC(=O)COc2cccc(F)c2)ccc1OS(=O)(=O)c1ccc(C)cc1	2%	-22%	7	.	2%	8.9µM*
Cc1cc2oc(=O)cc(-c3ccccc3)c2c(C)c1-c1ccoc1	1%[88.7 µM]	-6%	.	.	.	?
CC(=O)N(C1=C(O)c2ccccc2C(=O)C1=O)C1CCCCC1	7%	-26%	12	-13%	-15%	10µM*
CC1NC(=O)NC1CCCCCC(=O)NCCc1ccccc1 (centres undefined)	-10%	25µM*	?	0%	6%	?
CC(C)n1c(O)c(N=Nc2ccc(Cl)c(C(=O)O)c2)c2ccccc21	-4%	.	.	19%[10 µM]	13%[9.22 µM]	.
O=c1n(-c2ccccc2)c(=O)n2n1CC[C@H]1/C(=N\OC[C@@H](O)COCc3ccco3)[C@H]3O[C@@H]3[C@@H](O)[C@@H]12	.	.	.	-1%[10 µM]	.	-1%[13.5 µM]
CCc1ccccc1N1CSC2=C(C#N)C(c3cc(OC)c(OC)cc3OC)CC(=O)N2C1 (centres undefined)	-36%	7.9µM*	11	-28%[0.074 µM]	?	?
Cc1ccc2nc(-c3ccc(NC(=O)c4ccc(N)cc4)c(S(=O)(=O)O)c3)sc2c1	5%[14.2 µM]	?	.	-27%[10 µM]	.	?
N#C/C(=C\Nc1ccccn1)C(=O)C1CC1	0%[14.2 µM]	-4%	.	-38%[10 µM]	.	-2%[13.5 µM]
COc1ccc(/C(C)=N/NC(=O)CNC(=O)C2COc3ccccc3O2)c(OC)c1 (centres undefined)	8%	.	.	-5%[10 µM]	0%[9.22 µM]	.
Cc1ccc(S(=O)(=O)/C(C#N)=C/c2ccccc2OCc2ccccc2)cc1	15%	?	-24	-7%[10 µM]	19%	?
CC1CCCc2sc3ncn(N)c(=N)c3c21 (centres undefined)	59%	.	.	-14%	1.4µM*	9%
Cc1noc(C)c1-c1ccc2ncnc(Nc3ccc(F)cc3)c2c1	2%	.	.	-67%	.	-15%
CCOC(=O)c1cc(NC(=O)Nc2ccccc2OC)c(C)nc1C	-5%	-3%	-81*	-3%	5%	3%
COc1ccc(C(=O)CSc2nc(N)nc(SC)c2C#N)cc1	-2%	-12%	14	-7%	-11%	?
CCOc1cc(/C=C2/SC(=S)NC2=O)ccc1OC(=O)c1ccco1	21%	.	.	-124%	14µM*	8.9µM*
COc1ccc(Cc2n[nH]c(=S)n2N)cc1OC	4%	.	.	-36%	-3%	10µM*
CCCCN(C(=O)Cn1ncc(Cl)c(Cl)c1=O)c1c(N)n(CC(C)C)c(=O)[nH]c1=O	9%	.	.	6%[10 µM]	-15%[9.22 µM]	?
CCOC(=O)c1ccccc1NC(=O)c1cncc(Br)c1	-25%	-25%	-93*	4%	-12%	-10%

Compound activity: PubChem BioAssay, National Center for Advancing Translational Sciences (NCATS)
